Experimental data published in the supplement of paper PMC10338343.
± gives the standard deviation.

Each sequence was assayed on MILI (PIWIL2) piRISC loaded with piRNA #1 (26 nt) (assay: pre-steady-state target cleavage rate (min^-1); guide: piRNA #1 5'p-UGAGGUAGUAGGUUGUAUAGUAUCCA; higher = faster piRNA-guided slicing of the target). Conditions: auxiliary factor: 500 nM mouse GTSF1.
Procedure, shortened: (§1)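 Cleave-'n-Seq measured uncleaved targets by sequencing after a transcribed, DNA-blocked target RNA library […] was mixed with 1 nM active affinity-purified piRISC holding one synthetic guide, with or without 500 nM GTSF1 partner protein, at 33 °C in HEPES–potassium acetate buffer for 0–8 or 0–960 min. Counts were normalised to depth and to weakly complementary targets, three trials were pooled, and k3 was capped at 0.0001 min^-1. A burst-and-steady-state fit gave the pre-steady-state cleavage rate.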

| Sequence | pre-steady-state target cleavage rate |
| --- | --- |
| GGAGACCUAUCUAUACAACCUACUACCUCCA | 0.0927 ± 0.0097 |
| GGAGACCAUACUAUACAACCUACUACCGUCA | 0.141 ± 0.023 |
| GGAGACGAUACUAUACAACGUACUAGCUCA | 0.00418 ± 0.0035 |
| GGAGACCUUACUAUACAACCUUCUACCUCA | 0.00711 ± 0.0021 |
| GGAGACGAUACUAUACAACCUACUUACCUCA | 0.169 ± 0.014 |
| GGAGAGGUUACUAUACAAGCUACUACCUCA | 0.0739 ± 0.012 |
| GGAGACCAAUGUAUACAACCUACUACCUCA | 0.0592 ± 0.01 |
| GGAGAGGAUACUAUACAACCUACUCCCUCA | 0.0191 ± 0.006 |
| GGAGUGGAUUCUAUACAACCUAGUACCUCA | 0.0634 ± 0.011 |
| GGAGACGAUACUAUACAACCUACUACCUACA | 0.178 ± 0.013 |
| GGAGAGGAUACUAUACAACCAUCUACCUCA | 0.00516 ± 0.0022 |
| GGAGACCUUACUAUACAUCCUACUACCACA | 0.246 ± 0.02 |
| GGAGACCAUACUACACAACCUACUACCUCA | 0.215 ± 0.018 |
| GGAGACCAUACUAUACAACCUAGUACCUCA | 0.0657 ± 0.013 |
| GGAGACGAUUCUAUACAACCUACUACCUGA | 0.167 ± 0.021 |
| GGAGACCAUACUAUACAUCCUACAACCUCA | 0.208 ± 0.019 |
| GGAGACGAUACUAUACAACCUACUACCGUCA | 0.125 ± 0.023 |
| GGAGUGGACACUAUACAACCUACUACCUCA | 0.241 ± 0.025 |
| GGAGACCUUACUAUACAACCUACUACCACA | 0.18 ± 0.018 |
| GGAGACCUUACUAUAGAACCUACUACCUCA | 0.125 ± 0.015 |

| Sequence | pre-steady-state target cleavage rate |
| --- | --- |
| GGAGACCAUACUAUACAACCUACUAACUCA | 0.0993 ± 0.021 |
| GGAGAGGAUACUAUACACCCUACUACCUCA | 0.122 ± 0.015 |
| GGAGAGGAUACUAUUCAUCCUACUACCUCA | 0.273 ± 0.02 |
| GGAGAGGAUACUAUACACCUACUACCUCA | 0.0354 ± 0.0068 |
| GGAGACGAAACUAUACAACCUACUAGCUCA | 0.083 ± 0.025 |
| GGAGACCUUUGAAUACAACCUACUACCUCA | 0.00751 ± 0.0038 |
| GGAGUGGAUACUAUACAUCGUACUACCUCA | 0.0624 ± 0.0061 |
| GGAGACCAUACUAUACAACCUACUACCAUCA | 0.168 ± 0.027 |
| GGAGAGGAUACUAUACUACCUAGUACCUCA | 0.00407 ± 0.0037 |
| GGAGUGCAUACUAUACAACCUACUACCUCA | 0.18 ± 0.0089 |
| GGAGACGAUACUUAACAACCUACUACCUCA | 0.134 ± 0.013 |
| GGAGACCUAUCUAUACAACCUCCUACCUCA | 0.0185 ± 0.0046 |
| GGAGACCUAUCUAAUACAACCUACUACCUCA | 0.0342 ± 0.0069 |
| GGAGAGGAUACUAUACAACCUACCUACCUCA | 0.142 ± 0.013 |
| GGAGUGGAUAGUAUACAACCUACUACCUCA | 0.0868 ± 0.0069 |
| GGAGUGGAUACCAUACAACCUACUACCUCA | 0.231 ± 0.02 |
| GGAGACGAUACUAUACAACCUACACCUCA | 0.00588 ± 0.0025 |
| GGAGACCUAACUAUACAACCUACUAGCUCA | 0.0915 ± 0.027 |
| GGAGACGAUACUAUACAUCCUACAACCUCA | 0.287 ± 0.022 |
| GGAGUGGAUACUAUACACCUACUACCUCA | 0.0342 ± 0.0053 |

What follows are sequences tested on EfPiwi piRISC loaded with piRNA #1 (26 nt) (assay: pre-steady-state target cleavage rate (min^-1); auxiliary factor: 500 nM Ephydatia muelleri Gtsf1; guide: piRNA #1 5'p-UGAGGUAGUAGGUUGUAUAGUAUCCA; MIWI and MILI are mouse PIWI proteins and EfPiwi is from a freshwater sponge; tags in brackets are library labels; higher = faster piRNA-guided slicing of the target). Conditions: not given.
Procedure, shortened: as §1

| Sequence | pre-steady-state target cleavage rate |
| --- | --- |
| GGAGACCUAUCUAUACAACCUACUACCUCCA | 0.0208 ± 0.0083 |
| GGAGACCAUACUAUACAACCUACUACCGUCA | 0.00677 ± 0.0025 |
| GGAGACGAUACUAUACAACGUACUAGCUCA | 0.00363 ± 0.0015 |
| GGAGACCUUACUAUACAACCUUCUACCUCA | 0.00767 ± 0.0037 |
| GGAGACGAUACUAUACAACCUACUUACCUCA | 0.0069 ± 0.0023 |
| GGAGAGGUUACUAUACAAGCUACUACCUCA | 0.0046 ± 0.0021 |
| GGAGACCAAUGUAUACAACCUACUACCUCA | 0.0133 ± 0.0056 |
| GGAGAGGAUACUAUACAACCUACUCCCUCA | 0.00429 ± 0.0017 |
| GGAGUGGAUUCUAUACAACCUAGUACCUCA | 0.00168 ± 0.0013 |
| GGAGACGAUACUAUACAACCUACUACCUACA | 0.00797 ± 0.0032 |
| GGAGAGGAUACUAUACAACCAUCUACCUCA | 0.0052 ± 0.002 |
| GGAGACCUUACUAUACAUCCUACUACCACA | 0.0038 ± 0.0032 |
| GGAGACCAUACUACACAACCUACUACCUCA | 0.0182 ± 0.0078 |
| GGAGACCAUACUAUACAACCUAGUACCUCA | 0.00446 ± 0.0014 |
| GGAGACGAUUCUAUACAACCUACUACCUGA | 0.00463 ± 0.0026 |
| GGAGACCAUACUAUACAUCCUACAACCUCA | 0.00248 ± 0.0024 |
| GGAGACGAUACUAUACAACCUACUACCGUCA | 0.00873 ± 0.0037 |
| GGAGUGGACACUAUACAACCUACUACCUCA | 0.115 ± 0.041 |
| GGAGACCUUACUAUACAACCUACUACCACA | 0.00339 ± 0.0016 |
| GGAGACCUUACUAUAGAACCUACUACCUCA | 0.00324 ± 0.0026 |

| Sequence | pre-steady-state target cleavage rate |
| --- | --- |
| GGAGACCAUACUAUACAACCUACUAACUCA | 0.00957 ± 0.0048 |
| GGAGAGGAUACUAUACACCCUACUACCUCA | 0.0114 ± 0.0053 |
| GGAGAGGAUACUAUUCAUCCUACUACCUCA | 0.00619 ± 0.0034 |
| GGAGAGGAUACUAUACACCUACUACCUCA | 0.0984 ± 0.042 |
| GGAGACGAAACUAUACAACCUACUAGCUCA | 0.00368 ± 0.0023 |
| GGAGACCUUUGAAUACAACCUACUACCUCA | 0.00525 ± 0.0038 |
| GGAGUGGAUACUAUACAUCGUACUACCUCA | 0.0051 ± 0.0023 |
| GGAGACCAUACUAUACAACCUACUACCAUCA | 0.0041 ± 0.0029 |
| GGAGAGGAUACUAUACUACCUAGUACCUCA | 0.00301 ± 0.0017 |
| GGAGUGCAUACUAUACAACCUACUACCUCA | 0.0787 ± 0.029 |
| GGAGACGAUACUUAACAACCUACUACCUCA | 0.00683 ± 0.0038 |
| GGAGACCUAUCUAUACAACCUCCUACCUCA | 0.00509 ± 0.0028 |
| GGAGACCUAUCUAAUACAACCUACUACCUCA | 0.00579 ± 0.004 |
| GGAGAGGAUACUAUACAACCUACCUACCUCA | 0.00412 ± 0.0014 |
| GGAGUGGAUAGUAUACAACCUACUACCUCA | 0.00712 ± 0.0031 |
| GGAGUGGAUACCAUACAACCUACUACCUCA | 0.157 ± 0.051 |
| GGAGACGAUACUAUACAACCUACACCUCA | 0.00474 ± 0.0027 |
| GGAGACCUAACUAUACAACCUACUAGCUCA | 0.00459 ± 0.0036 |
| GGAGACGAUACUAUACAUCCUACAACCUCA | 0.00566 ± 0.0028 |
| GGAGUGGAUACUAUACACCUACUACCUCA | 0.157 ± 0.056 |
